Most compounds without a hit are left out; they make up all but 3.9% or so of the library.
D1 potentiator: human D1 dopamine receptor positive modulation; P21728; HEK293 TREx D1 cells, calcium flux, dopamine EC20 potentiation; potentiation, % at 10 µM; actives 0.036% (n = 360,000); AID 504651; in the data active = potentiation above about 30%; note: 0% is about no effect
Target sequence (P21728 whole entry, looked up): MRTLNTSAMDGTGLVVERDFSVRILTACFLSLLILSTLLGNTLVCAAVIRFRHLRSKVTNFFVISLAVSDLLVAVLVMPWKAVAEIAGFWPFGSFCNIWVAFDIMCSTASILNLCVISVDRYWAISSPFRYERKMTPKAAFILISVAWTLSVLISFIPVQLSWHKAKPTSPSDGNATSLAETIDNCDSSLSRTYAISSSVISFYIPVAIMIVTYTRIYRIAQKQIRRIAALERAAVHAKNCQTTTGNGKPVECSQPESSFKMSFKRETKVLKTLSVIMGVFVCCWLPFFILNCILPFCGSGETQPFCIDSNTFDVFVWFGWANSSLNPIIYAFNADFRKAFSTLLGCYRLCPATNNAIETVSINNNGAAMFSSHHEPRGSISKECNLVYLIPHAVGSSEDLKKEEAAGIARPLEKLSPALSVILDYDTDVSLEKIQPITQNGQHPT
GALK inh: inhibitors of human galactokinase. P51570. Purified GALK, Kinase-Glo residual ATP luminescence. Potency, µM (top dose mostly 57.5 µM), without a hit: top-dose activity change, negative = inhibition, usual class: inhibitors. actives 0.007% (n = 270,000); note: potency is the fitted concentration of half-maximal effect; % is set by controls: 0 for no effect and ±100 for the full control effect
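Quantitative HTS: GALK 5 nM, ATP 35 uM, galactose 100 uM, 1 h room temperature, then luciferase-based ATP detection.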
Eya2 inh: blocks the phosphatase activity of human Eya2 | recombinant Eya2, OMFP fluorescence dephosphorylation (OMFP is methylfluorescein phosphate) | Potency, µM (titrated, usually from 76.9 µM), for the others: at the highest dose activity, negative = inhibition, actives largely listed as inhibitors | O00167 | actives 0.006% (n = 330,000); note: potency is the fitted concentration of half-maximal effect; % is set by controls: 0 for no effect and ±100 for the full control effect
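Eya2 (0.2 uM) preincubated 10 min at ambient with compound, then OMFP substrate added at 50 uM; 10 min reaction in 50 mM HEPES pH 7.5, 50 mM NaCl, 5 uM MgCl2, 0.05% BSA, 1 mM DTT. Fluorescence read at Ex 485/Em 525 nm.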
D1 agonist: activates the human D1 dopamine receptor | AID 504660 | HEK293 T-REx D1 cells, calcium flux, agonist mode | P21728 | activation, % at 2 µM | actives 1% (n = 360,000); in the data active = activation above about 30%; note: 0% is about no effect
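Inducible HEK293 T-REx D1 cells, force-coupled to calcium signalling, were plated at 4000 cells/well with tetracycline and held overnight at 30 C. After no-wash calcium dye loading, compound-evoked calcium rise over 180 s flagged agonists.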
USP2a inh: USP2a (human) protease inhibition; O75604; USP2 core, Ub-CHOP2 coupled fluorogenic reporter, 485/531; actives 0.01% (n = 330,000); Potency, µM (series often up to 38.3 µM), without a hit: at the top dose activity change, negative = inhibition, hits mostly inhibitors; AID 463254;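 note: potency is the fitted concentration of half-maximal effect; plate controls were DMSO wells for no effect and full inhibition by NEM control for full effect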
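Cell-free coupled assay: 10nM USP2 core preincubated 30min RT with compound in Tris-HCl pH 8.0/CaCl2/CHAPS buffer, then 25nM Ub-CHOP2 and 25nM reporter substrate; fluorescence (Ex 485/Em 531) read after 60min RT, normalized to NEM inhibition, concentration-response curves fitted.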
D1 antagonist: human D1 dopamine receptor antagonism; activity change, negative = inhibition, % at 10 µM; AID 504652; actives 3.2% (n = 360,000); HEK293 TREx D1 cells, calcium flux, dopamine EC80; hits give low values; P21728; in the data active = activity change below about -30%; note: % is set by controls: 0 for no effect and ±100 for the full control effect
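Antagonism measured as reduced calcium response to an EC80 dopamine addition following 180 s compound pre-read; cells were inducible HEK293 Trex D1 plated overnight at 30 C, read kinetically at 1 cycle/sec.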
An asterisk follows results filed as active; u = inconclusive; x = not tested or not shown; ! = not active in a repeat; [ ] = dose if it differs, or a comment. Unless noted, calls come from the whole dose curve; as a rule, active = well fitted inhibition curve with a large enough effect; inconclusive = small, poorly fitted or top-dose-only effect, or effect the other way; inactive = flat fitted curve, though single readings scatter.

SMILES	D1 potentiator	GALK inh	Eya2 inh	D1 agonist	USP2a inh	D1 antagonist
Cc1cc(C)cc(NC(=O)C2CCN(S(=O)(=O)c3ccc4c(c3)oc(=O)n4C)CC2)c1	-1.1	x	x	-0.9	x	-33.8*
CSc1ncc(C(=O)NCc2cccc(Br)c2)c(-c2ccccc2)n1	-1.2	x	x	0.7	x	-1.0
NC(=O)c1ccc(Nc2nnc(-c3ccc(O)cc3)c3ccccc23)cc1	-5.2	-3.3%	5.3%	4.3	9.0%	2.7
COc1cccc(-n2nnc3c(=O)n(C/C=C/c4ccccc4)cnc32)c1	-10.5	0.3%	26.4%	-0.2	4.1%	-41.3*
COc1ccc(CC(=O)OCC(=O)Nc2cccc(Cl)c2)cc1	-3.2	-1.2%	3.1%	3.1	0.0%	15.6
COc1cc(CNC2CCC(C)C2)cc(OC)c1 (stereo not drawn)	-0.1	-0.5%	-5.6%	1.2	-5.0%	-47.8*
Cc1ccc([N+](=O)[O-])cc1/C=N/Nc1nnnn1-c1ccccc1	-6.1	-1.3%	2.9%	0.2	-0.1%	-58.6*
Cc1ccc(NC(=O)Cc2ncon2)cc1Cl	-2.9	-2.7%	2.5%	1.0	-0.5%	-44.8*
CCC(C(=O)OCc1cc(=O)n2nc(CCOC)sc2n1)c1ccccc1 (stereo not drawn)	-7.0	x	x	0.7	x	7.2
CN(C)C(=O)C(CCN1CCC(O)(c2ccc(Cl)cc2)CC1)(c1ccccc1)c1ccccc1	-5.8	0.1%	-0.4%	39.9*	-1.7%	-21.3
N#C/C(=C\c1cccnc1)c1nc2c(s1)CCCC2	1.9	-3.0%	-9.6%	3.7	3.9%	2.5
Cc1ccc(CNC(=O)CN2C(=O)COc3ccccc32)cc1	4.0	x	x	4.4	x	18.2
CCSc1ccc2c(c1)N(CCCN1CCN(C)CC1)c1ccccc1S2	-5.2	x	-16.9%	18.6	1.6%	-90.7*
CC1=C(C(=O)Nc2ccccc2)C(c2ccc(C)o2)n2ncnc2N1 (stereo not drawn)	-12.0	0.3%	4.0%[15.4 µM]	1.5	-0.1%	-60.3*
CCN1CCN(CCCNC(=O)Cn2c(-c3cccs3)cc3cc(F)ccc32)CC1	3.8	x	x	35.9*	x	-6.1
Cc1ccc(NC(=O)C2CCCN2S(=O)(=O)c2cccc3nsnc23)c(Br)c1 (stereo not drawn)	-1.7	x	x	-0.1	x	-11.3
CN(C)S(=O)(=O)Oc1ccsc1C(=O)Nc1cccc(Cl)c1	-2.2	1.3%	-15.5%	-0.5	-9.1%	-41.5*
CCCCOC(=O)c1cccc(NC(=O)c2cc3ccccc3o2)c1	-3.3	x	x	30.4*	x	-4.1
O=C(Nc1ccc2ncccc2c1)c1cccc(Br)c1	3.6	-5.4%	1.2%	-2.4	-0.1%	5.9
Cc1ccc(C)c2[nH]c(=O)c(CN(CCN3CCCC3)C(=O)Nc3ccc(F)cc3)cc12	-8.5	0.8%	-16.8%	2.2	-10.0%	-36.2*
Cc1nc(-c2ccccc2)sc1CCNC(=O)C(=O)Nc1ccc(F)c(Cl)c1	-4.2	x	x	7.4	x	1.4
Cc1sc(NC(=O)c2ccc(Br)s2)c(C(N)=O)c1C	31.1*	0.3%	10.2%	-2.9	-0.5%	18.9
N#Cc1ccc(NC(=O)COCc2cc(-c3ccc4c(c3)OCO4)on2)cc1	-2.1	x	x	4.9	x	-39.8*
O=C(CN1CCN(S(=O)(=O)c2ccccc2[N+](=O)[O-])CC1)Nc1ccc(N2CCOCC2)cc1	-13.1	0.9%	-11.5%	8.8	8.5%	-46.0*
Cc1c(Cl)cccc1-c1ccc(CNCCSc2nnnn2-c2ccccc2)o1	3.6	x	x	8.4	x	0.4
SMILES	D1 potentiator	GALK inh	Eya2 inh	D1 agonist	USP2a inh	D1 antagonist
CC1CCCCC1NC(=O)C1CCC(CNS(=O)(=O)c2cccc3cccnc23)CC1 (stereo not drawn)	17.5	-1.7%	1.7%	1.1	0.2%	-36.6*
Cc1nc(CN(C)C(=O)c2cc(COc3ccc4ncccc4c3)on2)cs1	-2.0	-2.4%	8.3%	15.9	2.2%	-37.3*
CCN(CC(=O)Nc1cc(Cl)ccc1C)C(=O)CCS(=O)(=O)c1ccc(Cl)cc1	-3.0	-7.7%	-11.6%	5.4	4.2%	-21.9
O=C(O)CCc1ccc(-c2cccs2)n1CC(=O)Nc1ccccc1C(F)(F)F	-2.8	5.6%	-3.6%	2.4	4.4%	-38.8*!
CC(=O)c1cn(CCOc2ccc(F)cc2)c2ccccc12	-26.9	-7.3%	8.4%	10.6	1.2%	-21.3
O=C(O)c1nn(Cc2nc3ccccc3o2)c(=O)c2ccccc12	x	5.5%	12.8%	3.2	-0.8%	-77.1*
O=C(CN1CCCCC1)Nc1nc(-c2ccc(Cl)cc2)cs1	-1.7	9.1%	-5.9%	1.1	4.3%	-52.5*
COc1cc(OC)c2c(-c3ccccc3)cc(=O)oc2c1C(CC(=O)N1CCN(c2ccccc2)CC1)c1ccc(N(C)C)cc1 (stereo not drawn)	-5.2	1.6%	0.0%	-1.2	-0.2%	-13.4
O=C(NCc1cccs1)C1CC(c2ccc(Cl)cc2)=NO1 (stereo not drawn)	-6.3	-3.0%	-4.9%	8.0	-0.6%	-33.4*
Clc1ncnc2scc(C3COc4ccccc4O3)c12 (stereo not drawn)	-4.5	-7.4%	1.2%	0.3	1.7%	-12.6
COc1c(/C=N/Nc2ccc([N+](=O)[O-])cc2[N+](=O)[O-])c(C)nn1-c1ccccc1	-0.1	-1.7%	1.5%	0.1	0.5%	-33.1*
Cc1ccsc1/C=N/NC(=O)c1ccncc1	2.5	-1.1%	-11.5%	2.5	-3.7%	4.6
COc1ccccc1CNC(=O)c1oc2ccc(S(=O)(=O)N3CCCCC3)cc2c1C	-0.3	x	x	-0.9	x	9.7
O=S(=O)(c1ccccc1)N1CCN(c2nc(-c3ccc(F)cc3)nc3cc(Cl)ccc23)CC1	13.7	x	x	-0.1	x	2.4
N#C/C(=N\Nc1cccc(C(F)(F)F)c1)C(=O)c1ccsc1	-2.9	-5.4%	-4.0%	22.3	-0.4%	-32.4*
CCc1ccc2c(c1)c(=O)c(S(=O)(=O)c1ccccc1)cn2CC(=O)Nc1ccc(OC)cc1	-1.5	x	x	4.0	x	17.0
Cc1c(Br)cc(F)c([S+](=O)([O-])N2CCN([S+](=O)([O-])c3ccc4c(c3)OCCO4)CC2)c1F	3.0	x	x	1.3	x	-28.8
COc1ccc(NC2CCCN(C(=O)c3cc(C)nc4cc(F)ccc34)C2)cc1 (stereo not drawn)	-1.4	7.8%	-5.3%	-0.2	1.3%	-2.8
Cc1cc(C)c2ccc(=S)[nH]c2n1	-7.7	0.5%	u	3.2	1.4%	-12.1
Cc1cc(NC(=O)CN2C(=O)c3cccnc3Sc3ccccc32)ccc1Br	-5.0	x	x	0.5	x	10.6
O=C(NCCc1cccs1)C1CC(c2cccc(F)c2)=NO1 (stereo not drawn)	-6.0	-0.9%	4.4%	40.2*	-1.1%	-6.6
CCOCCCNC(=O)c1cc(Sc2ccc(C)cc2)nc2ccccc12	-5.4	0.9%	0.2%	4.8	3.0%	1.5
Cc1ccc(-n2nc3c(=O)n(CCCC(=O)NCCc4ccccc4Cl)nc(C)c3c2C)cc1	-1.9	x	x	4.0	x	-25.6
Cn1cccc1/C=C1\CCC/C(=C\c2cccn2C)C1=O	4.5	-1.9%	u	138.6*	u	-32.0*
CCN(CC)CCNC(=O)c1sc2nc3n(c(=O)c2c1C)CCCCC3	-2.3	x	x	0.5	x	2.1
O=c1cc(-c2ccccc2)nc(SCc2nc(-c3cccc(C(F)(F)F)c3)no2)[nH]1	2.8	x	x	2.0	x	-13.0
